Measured values reported in paper PMC7862700, “An all-to-all approach to the identification of sequence-specific readers for epigenetic DNA modifications on cytosine”.

Columns and labels:
Assay in all cases: DAPPL (digital affinity profiling via proximity ligation, sequencing); 10 mM Tris-HCl pH 7.5, 50 mM NaCl, 1 mM DTT, 4% glycerol, room temperature, 30 min; GST-TFs on glutathione beads, 16-mer random dsDNA library, 0.1% formaldehyde crosslink after washing; high values mean tight binding
Details in all cases: protein: recombinant; tags: N-terminal GST; dsDNA, one strand shown
GABPA = biological target: T1, GABPA (Homo sapiens, UniProt Q06546 1-454)
T1 sequence: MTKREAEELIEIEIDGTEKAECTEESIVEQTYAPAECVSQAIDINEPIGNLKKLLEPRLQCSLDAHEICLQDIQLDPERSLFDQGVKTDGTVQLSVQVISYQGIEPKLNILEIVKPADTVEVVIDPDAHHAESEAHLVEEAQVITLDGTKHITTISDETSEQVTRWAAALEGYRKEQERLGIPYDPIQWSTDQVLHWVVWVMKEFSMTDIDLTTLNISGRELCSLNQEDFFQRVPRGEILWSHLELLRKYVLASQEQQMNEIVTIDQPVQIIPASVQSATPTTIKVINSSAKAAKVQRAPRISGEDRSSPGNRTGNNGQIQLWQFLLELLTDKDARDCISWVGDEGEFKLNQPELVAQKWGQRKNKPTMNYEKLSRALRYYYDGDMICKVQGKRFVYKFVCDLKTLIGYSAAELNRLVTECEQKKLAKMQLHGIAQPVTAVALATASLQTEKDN
Summary of the method: (§1)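 Binding signal is each hexamer's read frequency for a factor divided by its frequency in the tag-only sample. The factors were GST-fused human transcription factors from yeast, captured on glutathione beads, DNA-barcoded and pooled with that sample. Pools were incubated with 200 nmole of a random double-stranded 16-mer DNA library in Tris/NaCl/DTT/glycerol buffer at room temperature for 30 min, then washed, crosslinked with 0.1% formaldehyde, proximity-ligated with BsaI/T4 ligase (1 h, 37 °C), PCR-amplified and sequenced on an Illumina NextSeq500.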

ELF1 = ELF1 (Homo sapiens, UniProt P32519 1-619)
Summary of the method: as §1

EHF = biological target: T2, EHF (Homo sapiens, UniProt Q9NZC4 1-300)
T2 sequence: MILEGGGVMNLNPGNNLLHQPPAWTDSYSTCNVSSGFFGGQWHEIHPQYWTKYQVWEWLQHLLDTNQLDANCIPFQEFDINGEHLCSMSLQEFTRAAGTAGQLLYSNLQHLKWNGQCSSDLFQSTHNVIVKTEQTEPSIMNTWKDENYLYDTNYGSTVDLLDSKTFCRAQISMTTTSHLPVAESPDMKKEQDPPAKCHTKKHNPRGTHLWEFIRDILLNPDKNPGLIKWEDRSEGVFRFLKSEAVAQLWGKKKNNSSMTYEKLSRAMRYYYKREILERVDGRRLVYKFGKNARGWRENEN
Summary of the method: as §1

FEV = biological target: T3, FEV (Homo sapiens, UniProt Q99581 1-238)
T3 sequence: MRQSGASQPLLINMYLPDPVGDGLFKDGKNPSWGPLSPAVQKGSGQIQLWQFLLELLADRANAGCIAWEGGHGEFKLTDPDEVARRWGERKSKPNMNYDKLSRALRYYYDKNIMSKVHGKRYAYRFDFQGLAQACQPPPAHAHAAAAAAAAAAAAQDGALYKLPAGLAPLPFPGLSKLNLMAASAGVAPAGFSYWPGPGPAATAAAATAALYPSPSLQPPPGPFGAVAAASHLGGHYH
Summary of the method: as §1

ETV5 = ETV5 (Homo sapiens, UniProt P41161 1-510)
Summary of the method: as §1

ELK4 = biological target: T4, ELK4 (Homo sapiens, UniProt P28324-2 1-405)
T4 sequence: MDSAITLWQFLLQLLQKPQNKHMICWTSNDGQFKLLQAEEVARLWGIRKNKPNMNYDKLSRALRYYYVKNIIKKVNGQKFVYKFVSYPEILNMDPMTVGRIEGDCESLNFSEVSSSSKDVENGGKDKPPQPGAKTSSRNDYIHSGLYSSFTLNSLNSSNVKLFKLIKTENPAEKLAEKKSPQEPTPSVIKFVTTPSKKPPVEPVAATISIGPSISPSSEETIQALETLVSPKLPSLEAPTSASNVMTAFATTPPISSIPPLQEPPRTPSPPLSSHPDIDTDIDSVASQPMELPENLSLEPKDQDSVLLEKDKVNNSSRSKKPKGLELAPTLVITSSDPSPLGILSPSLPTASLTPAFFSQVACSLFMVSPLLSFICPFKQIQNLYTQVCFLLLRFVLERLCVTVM
Summary of the method: as §1

ETV1 = ETV1 (Homo sapiens, UniProt P50549 1-477)
Summary of the method: as §1

SPDEF = biological target: T5, SPDEF (Homo sapiens, UniProt O95238 1-335)
T5 sequence: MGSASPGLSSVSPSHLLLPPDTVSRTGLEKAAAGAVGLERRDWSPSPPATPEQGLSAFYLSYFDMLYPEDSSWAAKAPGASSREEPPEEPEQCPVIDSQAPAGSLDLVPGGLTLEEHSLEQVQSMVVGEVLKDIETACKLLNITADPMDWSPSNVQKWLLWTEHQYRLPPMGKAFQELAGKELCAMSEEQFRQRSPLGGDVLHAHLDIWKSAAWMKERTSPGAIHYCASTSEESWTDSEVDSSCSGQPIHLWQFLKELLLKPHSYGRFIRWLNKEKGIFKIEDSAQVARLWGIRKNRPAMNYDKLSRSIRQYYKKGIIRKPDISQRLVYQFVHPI
Summary of the method: as §1

ETV7 = biological target: T6, ETV7 (Homo sapiens, UniProt Q9Y603 1-341)
T6 sequence: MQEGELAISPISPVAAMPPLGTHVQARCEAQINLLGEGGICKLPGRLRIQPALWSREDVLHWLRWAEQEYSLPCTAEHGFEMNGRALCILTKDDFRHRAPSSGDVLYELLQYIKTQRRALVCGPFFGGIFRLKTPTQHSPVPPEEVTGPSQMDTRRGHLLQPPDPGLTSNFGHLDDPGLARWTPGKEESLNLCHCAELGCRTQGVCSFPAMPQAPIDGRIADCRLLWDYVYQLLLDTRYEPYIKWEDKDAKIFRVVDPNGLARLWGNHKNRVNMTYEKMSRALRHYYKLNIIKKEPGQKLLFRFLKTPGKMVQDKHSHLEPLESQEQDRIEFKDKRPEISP
Summary of the method: as §1

ETV6 = ETV6 (Homo sapiens, UniProt P41212 1-452)
Summary of the method: as §1

ETV5, sequence (P41161 whole entry): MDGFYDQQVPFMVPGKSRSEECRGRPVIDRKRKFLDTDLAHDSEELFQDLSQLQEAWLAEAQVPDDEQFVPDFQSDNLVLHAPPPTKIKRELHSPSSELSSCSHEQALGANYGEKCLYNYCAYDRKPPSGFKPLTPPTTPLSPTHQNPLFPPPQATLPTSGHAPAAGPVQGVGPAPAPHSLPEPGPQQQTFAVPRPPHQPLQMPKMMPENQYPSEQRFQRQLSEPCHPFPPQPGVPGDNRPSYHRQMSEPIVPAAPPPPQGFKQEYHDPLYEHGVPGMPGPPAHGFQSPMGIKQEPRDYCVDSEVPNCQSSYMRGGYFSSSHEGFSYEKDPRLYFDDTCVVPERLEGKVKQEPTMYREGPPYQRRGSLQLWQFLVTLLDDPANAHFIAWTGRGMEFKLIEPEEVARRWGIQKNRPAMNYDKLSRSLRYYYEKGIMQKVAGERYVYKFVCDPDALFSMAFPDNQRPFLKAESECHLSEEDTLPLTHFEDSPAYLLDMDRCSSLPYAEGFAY
ETV1, sequence (P50549 whole entry): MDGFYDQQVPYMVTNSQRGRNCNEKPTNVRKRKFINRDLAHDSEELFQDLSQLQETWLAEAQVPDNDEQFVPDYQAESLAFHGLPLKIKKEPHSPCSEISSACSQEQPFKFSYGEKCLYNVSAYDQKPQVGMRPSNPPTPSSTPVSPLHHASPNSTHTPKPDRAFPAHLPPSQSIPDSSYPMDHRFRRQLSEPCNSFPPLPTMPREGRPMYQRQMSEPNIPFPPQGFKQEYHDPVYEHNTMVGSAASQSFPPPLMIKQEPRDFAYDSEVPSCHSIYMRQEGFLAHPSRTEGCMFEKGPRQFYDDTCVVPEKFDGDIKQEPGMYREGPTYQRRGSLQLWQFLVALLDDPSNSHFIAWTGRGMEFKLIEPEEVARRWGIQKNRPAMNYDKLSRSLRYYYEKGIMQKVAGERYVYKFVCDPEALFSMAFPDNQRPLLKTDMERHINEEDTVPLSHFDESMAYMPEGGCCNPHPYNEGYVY
ELF1, sequence (P32519 whole entry): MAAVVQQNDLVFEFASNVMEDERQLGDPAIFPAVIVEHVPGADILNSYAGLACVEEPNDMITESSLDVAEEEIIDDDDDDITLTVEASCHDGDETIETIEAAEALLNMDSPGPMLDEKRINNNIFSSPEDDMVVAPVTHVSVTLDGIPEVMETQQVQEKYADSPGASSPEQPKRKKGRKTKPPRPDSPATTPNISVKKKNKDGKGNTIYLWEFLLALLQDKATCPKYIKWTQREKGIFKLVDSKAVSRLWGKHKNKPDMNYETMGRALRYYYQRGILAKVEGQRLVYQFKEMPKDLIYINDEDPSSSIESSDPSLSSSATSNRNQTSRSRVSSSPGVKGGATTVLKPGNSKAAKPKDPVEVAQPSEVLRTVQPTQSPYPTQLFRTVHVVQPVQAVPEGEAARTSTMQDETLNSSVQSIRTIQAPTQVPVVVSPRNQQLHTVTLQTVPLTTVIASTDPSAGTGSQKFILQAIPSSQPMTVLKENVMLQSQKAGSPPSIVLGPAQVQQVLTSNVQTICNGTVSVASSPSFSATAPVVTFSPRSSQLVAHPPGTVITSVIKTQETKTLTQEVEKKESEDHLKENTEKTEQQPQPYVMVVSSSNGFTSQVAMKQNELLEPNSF
ETV6, sequence (P41212 whole entry): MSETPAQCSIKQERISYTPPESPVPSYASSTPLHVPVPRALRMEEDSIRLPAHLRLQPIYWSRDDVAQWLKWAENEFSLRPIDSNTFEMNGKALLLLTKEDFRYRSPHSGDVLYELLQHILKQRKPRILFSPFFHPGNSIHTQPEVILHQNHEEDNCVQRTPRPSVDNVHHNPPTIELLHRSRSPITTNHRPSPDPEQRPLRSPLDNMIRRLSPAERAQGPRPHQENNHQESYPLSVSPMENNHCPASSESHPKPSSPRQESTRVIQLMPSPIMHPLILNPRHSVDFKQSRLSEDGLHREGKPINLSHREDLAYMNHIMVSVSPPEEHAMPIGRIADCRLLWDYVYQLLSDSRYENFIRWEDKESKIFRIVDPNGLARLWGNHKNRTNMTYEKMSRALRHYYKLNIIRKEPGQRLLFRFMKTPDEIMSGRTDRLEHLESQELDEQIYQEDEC

## GGCTAA
GABPA
  binding signal: 1.01 fold enrichment (6-mer frequency, TF over GST control)
ELF1
  binding signal: 1.04 fold enrichment (6-mer frequency, TF over GST control)
EHF
  binding signal: 1.01 fold enrichment (6-mer frequency, TF over GST control)
FEV
  binding signal: 1.01 fold enrichment (6-mer frequency, TF over GST control)
ETV5
  binding signal: 1.01 fold enrichment (6-mer frequency, TF over GST control)
ELK4
  binding signal: 1.04 fold enrichment (6-mer frequency, TF over GST control)
ETV1
  binding signal: 1.03 fold enrichment (6-mer frequency, TF over GST control)
SPDEF
  binding signal: 1 fold enrichment (6-mer frequency, TF over GST control)
ETV7
  binding signal: 1 fold enrichment (6-mer frequency, TF over GST control)
ETV6
  binding signal: 1.04 fold enrichment (6-mer frequency, TF over GST control)
